# Bioassay records from PubChem BioAssay.
# Rows were chosen to be rich in hits. Some 4.7% of all compounds tested hit in one or more screens of this group.
# MPTP inh = inhibitors of mitochondrial permeability transition pore; 360,000 tested, 1.4% active; inhibition, % at 10 µM; isolated mouse mitochondria, Ca2+ swelling absorbance, 30 min;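 active means inhibition of 50% or more, scaled per plate between neutral and stimulator controls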
# ADAM10 inh = inhibitors of human ADAM10; O14672; recombinant ADAM10, EDANS/DABCYL FRET peptide cleavage, 3 h; inhibition, % at 7 µM; 370,000 tested, 0.62% active;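 active means inhibition above a per-campaign cutoff equal to the mean of compounds falling between control-based bounds plus 3 SD, cut at about 20% in these data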
# ADAM17 inh = inhibits human ADAM17; recombinant ADAM17, EDANS/DABCYL FRET peptide cleavage; inhibition, % at 6.95 µM; 370,000 tested, 0.83% active;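 active means inhibition above the mean of compounds lying between control limits plus 3 SD, set per campaign, cut at about 8.5% in these data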
# rCAG binder = r(CAG) repeat RNA binding. TO-PRO-1 dye displacement fluorescence. 370,000 tested, 1.3% active. inhibition, % at 3 µM;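 active means inhibition above the plate cutoff, the mean of all test compounds on that plate plus 3 SD, cut at about 35% in these data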;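 further: higher means more dye released from RNA so lower well fluorescence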
# Pemphigus Ab inh = human desmoglein-3 autoantibody binding inhibition | P32926 | DSG3-coupled beads, scFv-anti-DSG3-GFP binding, flow cytometry; active compounds read low | binding (percent of control), % at 10 µM | 310,000 tested, 0.48% active | AID 588358;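 active means binding more than 3 SD below its plate's average and above zero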;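 further: hits lower antibody fragment binding to DSG3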
# proKLK7 act = activators of human kallikrein-7 zymogen; P49862; purified proKLK7, EDANS-DABCYL substrate fluorescence; 100% is mature enzyme control, 0% vehicle; activation, % at 7 µM; 370,000 tested, 0.9% active; AID 652039;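 active means activation above the mean of all tested compounds plus 3 SD, computed per campaign excluding outliers beyond control limits, cut at about 13% in these data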
# rCAG binder conf = r(CAG) RNA repeat binding, confirmation; shares compounds with rCAG binder; 4,300 tested, 70% active; inhibition, % at 3 µM; TO-PRO-1 dye displacement fluorescence;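 active means inhibition above a per-plate cutoff, the mean inhibition of sample wells plus 3 SD, cut at about 35% in these data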;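 further: loss of TO-PRO-1 fluorescence as compound displaces dye from 1x1 AA loop RNA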
# DNA CAG counter = disrupts DNA CAG TO-PRO-1 complex, flagging rCAG hits; shares compounds with rCAG binder; d(CAG) DNA oligo TO-PRO-1 dye displacement, fluorescence; inhibition, % at 3 µM; 4,300 tested, 94% active; AID 652068;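 active means inhibition above its plate's cutoff, the mean test-well inhibition plus 3 SD, cut at about 4.8% in these data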;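 further: hits displace the dye from DNA and so lower well fluorescence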
# dCAG dye DR = DNA CAG dye complex inhibition, dose response counter-screen; DNA CAG/GTC duplex TO-PRO-1 dye displacement fluorescence; 250 tested, 20% active; shares compounds with rCAG binder; AID 686960; IC50, µM; in the data active means IC50 below about 10 µM
# Numbers stand for hits; . = inactive; ? = inconclusive; / = not tested or not shown.
SMILES,MPTP inh,ADAM10 inh,ADAM17 inh,rCAG binder,Pemphigus Ab inh,proKLK7 act,rCAG binder conf,DNA CAG counter,others
N#C/C(=C\c1c[nH]c2ccccc12)C(=O)NC1CC1,.,.,.,54,.,.,.,.,
CCOC(=O)c1cccc(NC(=O)CCc2nc(-c3ccccc3F)no2)c1,.,.,.,.,/,.,/,/,
O=C(c1ccco1)N1N=C(c2cccs2)CC1c1ccc(F)cc1 (centres undefined),.,.,.,.,.,.,/,/,
COC(=O)[C@]12C[C@H](CC(=O)NCCCCc3ccccc3)C(=O)N(Cc3ccc(Cl)cc3Cl)C1=C[C@H](C(C)C)O[C@@H]2C1CC1,/,.,.,.,/,.,/,/,
CCCNC(=O)C1(C)CCCN(Cc2ccccc2N(C)C)C1 (centres undefined),.,.,.,.,/,.,/,/,
O=C(O)CCC(=O)NNC(=O)COc1cccc(Cl)c1,.,.,.,.,.,.,/,/,
COc1ccc(/C=N/NC(=O)c2ccc(O)cc2O)cc1CSc1ccccn1,.,.,.,36,.,.,.,12,
COc1ccc2c(c1)cc(C(=O)N/N=C/c1c(O)c(C(=O)O)cc3ccccc13)n2C,.,.,.,91,?,.,89,68,
C[C@H](CO)N1C[C@H](C)[C@@H](CN(C)S(C)(=O)=O)Oc2c(NC(=O)c3ccncc3)cccc2C1=O,.,.,.,.,.,.,/,/,
Cc1cc(=O)c2ccc(C(F)(F)F)cc2[nH]1,.,.,.,.,.,.,/,/,
CCOc1cc(C(=O)Nc2ccc(S(=O)(=O)Nc3onc(C)c3C)cc2)cc(OCC)c1OCC,.,.,.,46,.,.,52,20,
C=CCC[C@@H](Cc1ccc(F)cc1)C(=O)OC[C@@H](Cc1c[nH]c2ccccc12)NC(=O)[C@@H](CC=C)CC(=O)N[C@H](CO)Cc1ccccc1,.,.,.,.,.,.,/,/,
Cc1c(C(=O)Nc2ccc(C(=O)Nc3ccccc3)cc2)cccc1[N+](=O)[O-],.,.,.,.,.,.,/,/,
COc1ccccc1N1CCN(C(=O)c2cc3c(s2)-c2ccccc2OC3)CC1,.,.,.,.,.,.,/,/,
C#CCN1CC(COCCCC)Oc2cccc(F)c2S1(=O)=O (centres undefined),/,.,.,.,/,.,/,/,
CC(C)(C)c1ccc(CC(=O)N2CCC2(C)C(=O)NS(=O)(=O)Cc2ccccc2)cc1 (centres undefined),.,.,.,41,/,.,36,9.3,
CC1=NN(c2ccccc2)C(=O)C1/C=C1\NC(=S)NC1=O (centres undefined),.,.,.,55,.,.,72,36,
O=C(O)/C(=C\c1cccc(C(F)(F)F)c1)c1ccc(S(=O)(=O)N2CCCC2)s1,.,.,.,36,/,.,.,5.5,
CC1CCc2sc3c(c2C1)c(=O)n(CC(=O)O)c(=O)n3Cc1ccc(Cl)cc1 (centres undefined),.,.,.,54,.,.,49,13,
O=C(COC(=O)c1ccc(NS(=O)(=O)c2cccs2)cc1O)NCc1ccccc1,.,.,.,38,/,.,.,6.4,
COc1ccc(C2CC(=O)C(c3ccc(Cl)cc3)=CN2Cc2ccccc2)cc1 (centres undefined),/,.,.,.,/,.,/,/,
COc1ccc(-c2sc(C(=O)c3ccc(Cl)cc3Cl)cc2CC(=O)O)cc1,.,.,.,54,.,.,56,17,
CC1(C(=O)NS(=O)(=O)c2ccc(Cl)s2)CCN1C(=O)C1(c2ccc(Cl)cc2)CCC1 (centres undefined),.,.,.,62,/,.,59,21,
